Measured values taken from PubChem BioAssay.
Activity calls are given as the source filed them. No rule for the calls is given here.

Assay: inhibition of Brca1/Bard1 split-luciferase complementation, confirmation, counter-screen for Mdm2/MdmX interaction inhibitor project, luminescence, single concentration (AID 504668)
Settings: Brca1/Bard1 bimolecular luciferase complementation counterscreen, at 8 µM, stronger effect = higher value

**Q.** With `CCOC(=O)C(CC)(CC)C(=O)/C=C/c1cccc(Br)c1` as the compound, how does the inhibition read?
**A.** Its inhibition is 29.2% (active).

**Q.** For `CCOc1cc(/C=N/N=C(\N)c2nonc2N)cc(Br)c1OCc1cccc2ccccc12`, which inhibition is on record?
**A.** The inhibition was 33.4% (active).

**Q.** For `Brc1ccc2ncnc(Nc3ccc(N4CCOCC4)cc3)c2c1`, which inhibition is on record?
**A.** Its inhibition is 25.5% (active).

**Q.** For `CCOc1ccc(C(=O)N/N=C(\c2ccccc2)c2ccccn2)cc1`, which inhibition is on record?
**A.** Its inhibition is 30.1% (active).

**Q.** Which inhibition does the source give for `Cc1cc(C(=O)NC2CCCc3c2cnn3-c2cccc(C)c2C)no1` (stereo not given) here?
**A.** The inhibition was 23.6% (active).

**Q.** For `O=C(NC1CCCc2c1cnn2-c1ccccc1F)c1ccccn1` (stereo not given), which inhibition is on record?
**A.** Its inhibition is 28.6% (active).

**Q.** For `O=C1Nc2cccnc2N(C(=O)CCl)c2ccccc21`, which inhibition is on record?
**A.** The inhibition was 31.2% (active).

**Q.** Which inhibition does the source give for `COc1ccccc1N(CC(=O)N/N=C/c1c(O)ccc2ccccc12)S(C)(=O)=O` here?
**A.** The inhibition was 26.2% (active).

**Q.** With `CC(=O)/C(C#N)=C1\NC(=O)C(Cc2ccc(C)c(C)c2)S1` (stereo not given) as the compound, how does the inhibition read?
**A.** The inhibition was 32.1% (active).

**Q.** Which inhibition does the source give for `N#CC(C#N)=C(Nc1ccc(F)cc1)SCc1cccc(F)c1` here?
**A.** The inhibition was 23.3% (active).

**Q.** For `C=CC(=O)N1c2ccccc2Sc2ccc(NC(=O)OCC)cc21`, which inhibition is on record?
**A.** The inhibition was 35.2% (active).

**Q.** For `Cc1cccc(NC(=O)Nc2cccc(Oc3c(F)c(F)c(F)c(F)c3F)c2)c1`, which inhibition is on record?
**A.** The inhibition was 32.5% (active).

**Q.** Which inhibition does the source give for `O=C(/C=C\c1cn(-c2ccccc2)nc1-c1ccccc1)Nc1nccs1` here?
**A.** Its inhibition is 28.9% (active).

**Q.** Which inhibition does the source give for `Oc1ccc(/C=N/Nc2nc(-c3ccccc3F)nc3ccccc23)c(O)c1` here?
**A.** The inhibition was 31% (active).

**Q.** Which inhibition does the source give for `NC(N)=N/N=C/c1ccc(OCc2ccccc2Cl)cc1` here?
**A.** Its inhibition is 32.5% (active).

**Q.** For `CCN(CC)S(=O)(=O)c1ccc2c(c1)C(=NO)c1cc(S(=O)(=O)N(CC)CC)ccc1-2`, which inhibition is on record?
**A.** Its inhibition is 23.7% (active).

**Q.** Which inhibition does the source give for `COc1ccc(/C=C2/SC(=S)N(CCCC(=O)N3CCN(C)CC3)C2=O)cc1` here?
**A.** Its inhibition is 31.7% (active).

**Q.** With `CCOC(=O)c1nc(NNC(=O)c2ccc([N+](=O)[O-])cc2)sc1C` as the compound, how does the inhibition read?
**A.** The inhibition was 27.4% (active).

**Q.** For `Clc1cc2cccnc2c2ncccc12`, which inhibition is on record?
**A.** Its inhibition is 31.6% (active).

**Q.** With `Cc1cccc([C@@H]2[C@@H]3C(=O)N(Cc4ccccc4)C(=O)[C@@H]3[C@]3(C)C(=O)N(c4ccc(C(F)(F)F)cc4)C(=O)N23)c1` as the compound, how does the inhibition read?
**A.** The inhibition was 33.2% (active).

**Q.** For `CC(=O)Nc1nc(C)c(-c2csc(Nc3ccc(S(N)(=O)=O)cc3)n2)s1`, which inhibition is on record?
**A.** The inhibition was 31.7% (active).

**Q.** Which inhibition does the source give for `Cc1sc2ncnc(N3CCC(C(=O)Nc4ccccc4C(C)(C)C)CC3)c2c1C` here?
**A.** The inhibition was 27.8% (active).

**Q.** For `COC(=O)[C@@H]1[C@@H](C#N)C2(c3ccccc3-c3ccccc32)N(c2ccc(Cl)cc2)N1C#N`, which inhibition is on record?
**A.** The inhibition was 32.8% (active).

**Q.** With `Cc1cc(SC#N)cc(C)c1NC(=O)CCl` as the compound, how does the inhibition read?
**A.** Its inhibition is 33.8% (active).

**Q.** Which inhibition does the source give for `ClC(Cl)(Cl)c1nc2ccccc2n2nncc12` here?
**A.** Its inhibition is 31.8% (active).

**Q.** With `COc1cc(Br)cc(/C=N/NC(=O)Cc2ccc(C(F)(F)F)cc2[N+](=O)[O-])c1O` as the compound, how does the inhibition read?
**A.** Its inhibition is 32.8% (active).

**Q.** For `O=c1c2ccccc2nc(-c2ccc(Cl)c(Cl)c2)n1O`, which inhibition is on record?
**A.** The inhibition was 26.8% (active).

**Q.** Which inhibition does the source give for `COc1ccc(-c2cc(C(=O)N/N=C/c3sccc3C)c3ccccc3n2)c(OC)c1` here?
**A.** Its inhibition is 31.4% (active).

**Q.** With `O=C(Nc1ccc(Cl)c([N+](=O)[O-])c1)C(Sc1ccccc1)c1ccccc1` (stereo not given) as the compound, how does the inhibition read?
**A.** The inhibition was 24.1% (active).

**Q.** For `COc1ccc(C(=O)C(CCCCC(CN(C)C)C(=O)c2ccc(OC)cc2)CN(C)C)cc1` (stereo not given), which inhibition is on record?
**A.** The inhibition was 30.7% (active).

**Q.** Which inhibition does the source give for `CC(Oc1cccc(Br)c1)C(=O)NNC(=O)c1ccccn1` (stereo not given) here?
**A.** The inhibition was 35.8% (active).

**Q.** Which inhibition does the source give for `COc1cccc(CNc2ncnc3ccc(-c4c(C)noc4C)cc23)c1` here?
**A.** The inhibition was 31% (active).

**Q.** With `COc1ccccc1NCC(=O)N/N=C/c1c(O)ccc2ccccc12` as the compound, how does the inhibition read?
**A.** Its inhibition is 24.6% (active).

**Q.** For `C=C(C(=O)c1ccccc1)C(C)CC(=O)c1ccccc1` (stereo not given), which inhibition is on record?
**A.** Its inhibition is 32.4% (active).

**Q.** Which inhibition does the source give for `Cc1ccc2cccc(NS(=O)(=O)c3ccccc3)c2n1` here?
**A.** The inhibition was 23.1% (active).

**Q.** With `Cc1cccc(Cn2nc(C(C)(C)C)cc2C(=O)Nc2ccc(F)cc2)c1` as the compound, how does the inhibition read?
**A.** The inhibition was 31.2% (active).

**Q.** Which inhibition does the source give for `COc1ccc(C(NC(C)=O)c2cc(Cl)c3cccnc3c2O)cc1` (stereo not given) here?
**A.** The inhibition was 29.3% (active).

**Q.** Which inhibition does the source give for `Cc1ccc(O)c(/C=N/NC(=O)Cc2ccc(Cl)cc2)c1` here?
**A.** Its inhibition is 33.6% (active).

**Q.** Which inhibition does the source give for `N/C(=N\NC(=O)c1sccc1OCc1ccc(Cl)cc1Cl)c1ccccn1` here?
**A.** Its inhibition is 35.1% (active).

**Q.** For `CC(C)[C@@H]1CC[C@@H](C)C[C@H]1OC(=O)C[n+]1cc(-c2ccc(Cl)cc2)n2c1CCCCC2`, which inhibition is on record?
**A.** Its inhibition is 28.7% (active).
